Test results published in the supplement of paper PMC10515830.
Counter-ions that a name gives are not always drawn.

Tests used:
Details in all cases: 10 µM; exposure time 6 h
[1] = tested on: Danio rerio larvae (5 dpf); experiment: difference in excitability vs DMSO (percentage points); higher = more excitable than DMSO
Summary of the method: (§1)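 Wild-type zebrafish larvae at 5 dpf were kept in 96-well plates and exposed for 6 h to 100 µL egg water holding library compound at a final concentration of 10 µM. From 3 h into exposure, the plates were held at 28.5 ℃ and photographed every 6 s through a 3-h programme of moving lines and 100 ms, 400Hz tones. Each behaviour was scored by Z-LaP Tracker, a DeepLabCut model, and averaged over 48 larvae per compound. Every value gives the compound mean minus the vehicle control mean, in percentage points.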

[2] = tested on: Danio rerio larvae (5 dpf); experiment: difference in startle response vs DMSO (percentage points); higher = stronger startle than DMSO
Summary of the method: as §1

[3] = tested on: Danio rerio larvae (5 dpf); experiment: difference in activity during first hour vs DMSO (percentage points); higher = more activity than DMSO
Summary of the method: as §1

[4] = tested on: Danio rerio larvae (5 dpf); experiment: difference in habituation to acoustic stimuli vs DMSO (percentage points); higher = more habituation than DMSO
Summary of the method: as §1

[5] = tested on: Danio rerio larvae (5 dpf); experiment: difference in combined optomotor response to red, green and blue moving lines vs DMSO (percentage points); higher = stronger optomotor response than DMSO
Summary of the method: as §1

SMILES	difference in excitability [1]	difference in startle response [2]	difference in activity during first hour [3]	difference in habituation to acoustic stimuli [4]	difference [5]
CN(C)C(=N)NC(=N)N [Metformin (hydrochloride)]	-3.21	1.77	-3.05	-5.21	-1.97
Nc1nc2c(ncn2COC(CO)CO)c(=O)[nH]1 [Ganciclovir]	1.56	3.58	7.53	2.18	4.57
CCCCCC(=O)O[C@]1(C(C)=O)CC[C@H]2[C@@H]3CCC4=CC(=O)CC[C@]4(C)[C@H]3CC[C@@]21C [Hydroxyprogesterone Caproate]	5.64	-9.54	-13.7	-9.28	-15.8
CC1COc2c(N3CCN(C)CC3)c(F)cc3c(=O)c(C(=O)O)cn1c23 (stereo not given) [Ofloxacin]	5.76	3.75	9.1	-0.318	1.41
Clc1ccc2nsnc2c1NC1=NCCN1 [Tizanidine (hydrochloride)]	1.85	4.3	-8.71	1.04	-0.822
CCOC(=O)O[C@]1(C(=O)COC(=O)CC)CC[C@H]2[C@@H]3CCC4=CC(=O)C=C[C@]4(C)[C@H]3[C@@H](O)C[C@@]21C [Prednicarbate]	10.3	3.6	-2.36	-0.38	-0.877
CCCCC[C@H](O)/C=C/[C@H]1[C@H](O)CC(=O)[C@@H]1C/C=C\CCCC(=O)O [Prostaglandin E2]	16.7	-5.41	2.46	4.14	5.15
CC1(C)O[C@@H]2C[C@H]3[C@@H]4C[C@H](F)C5=CC(=O)C=C[C@]5(C)[C@H]4[C@@H](O)C[C@]3(C)[C@]2(C(=O)CO)O1 [Flunisolide]	4.3	-3.48	6.73	1.9	3.28
Nc1ccn(C[C@@H](CO)OCP(=O)(O)O)c(=O)n1 [Cidofovir]	-2.11	-1.31	-7.68	-3.35	-5.67
CC[C@@H](CO)NCCN[C@@H](CC)CO [Ethambutol (hydrochloride)]	2.65	1.19	7	4.16	-3.67
CN(C)C(=O)N[C@H]1CC[C@H](CCN2CCN(c3cccc(Cl)c3Cl)CC2)CC1 [Cariprazine (hydrochloride)]	11.3	-2.66	-2.12	-3.39	-1.22
COc1c(C)c2c(c(O)c1C/C=C(\C)CCC(=O)OCCN1CCOCC1)C(=O)OC2 [Mycophenolate Mofetil]	7.89	-4.66	-3.09	-2.74	1.02
CC(C)C[C@H](NC(=O)[C@H](CCc1ccccc1)NC(=O)CN1CCOCC1)C(=O)N[C@@H](Cc1ccccc1)C(=O)N[C@@H](CC(C)C)C(=O)[C@@]1(C)CO1 [Carfilzomib]	5.53	-0.402	4.53	2.38	4.24
OCCN1C[C@H](O)[C@@H](O)[C@H](O)[C@H]1CO [Miglitol]	8.03	3.24	-0.913	-2.04	8.24
CN(C)CCOC(c1ccc(Cl)cc1)c1ccccn1 (stereo not given) [Carbinoxamine (maleate)]	8.33	3.19	-11.6	5.36	-7.17
CC(=O)N[C@H]1[C@H]([C@H](O)[C@H](O)CO)OC(C(=O)O)=C[C@@H]1NC(=N)N [Zanamivir]	1.36	-2.53	-16.7	1.69	-6.11
CCC[C@@H]1C[C@@H](C(=O)N[C@@H]([C@H]2O[C@H](SC)[C@H](O)[C@@H](O)[C@H]2O)[C@H](C)Cl)N(C)C1 [Clindamycin]	-2.97	2.68	-14.7	4.82	-4.05
C[C@H]1O[C@H](O[C@H]2[C@H](O)[C@@H](O)[C@@H](O[C@H]3[C@H](O)[C@@H](O)C(O)O[C@@H]3CO)O[C@@H]2CO)[C@H](O)[C@@H](O)[C@@H]1N[C@H]1C=C(CO)[C@@H](O)[C@H](O)[C@H]1O (stereo not given in full) [Acarbose]	11	-8.81	-0.68	-4.5	4.03
CN(C)CCC=C1c2ccccc2COc2ccccc21 [Doxepin (hydrochloride)]	9.9	-1.02	0.133	2.48	4.43
CC1=C(C(=O)O)N2C(=O)[C@@H](NC(=O)[C@H](N)c3ccccc3)[C@H]2SC1 [Cephalexin]	6.31	7.97	2.55	-0.572	3.98
CC[C@@]1(O)C(=O)OCc2c1cc1n(c2=O)Cc2cc3c(CN(C)C)c(O)ccc3nc2-1 [Topotecan (hydrochloride)]	4.94	-0.393	0.473	-4.39	1.01

SMILES	difference in excitability [1]	difference in startle response [2]	difference in activity during first hour [3]	difference in habituation to acoustic stimuli [4]	difference [5]
CC(=O)O[C@]1(C(C)=O)CC[C@H]2[C@@H]3C=C(C)C4=CC(=O)CC[C@]4(C)[C@H]3CC[C@@]21C [Megestryl Acetate]	20.8	-4.3	4.4	-8.79	-10.8
C[C@H]1COc2c(N3CCN(C)CC3)c(F)cc3c(=O)c(C(=O)O)cn1c23 [Levofloxacin]	-4.09	1.07	16.5	2.74	4.84
CC(C)NCC(O)COc1ccc(CC(N)=O)cc1 (racemic) [(±)-Atenolol]	3.98	-0.206	8.47	1.78	1.82
COc1cc2nc(N(C)CCCNC(=O)C3CCCO3)nc(N)c2cc1OC (stereo not given) [Alfuzosin (hydrochloride)]	9.01	2.43	5.63	-6.84	1.55
Nc1nc2c(c(=O)[nH]1)N(C=O)C(CNc1ccc(C(=O)NC(CCC(=O)O)C(=O)O)cc1)CN2 (racemic) [DL-Folinic Acid (calcium salt)]	-0.743	2.87	8.84	0.082	5.53
Nc1ccn([C@@H]2O[C@H](CO)[C@@H](O)C2(F)F)c(=O)n1 [Gemcitabine]	-0.256	-0.373	-2.75	-1.87	2.24
CC(C)C(=O)OCC(=O)[C@@]12O[C@H](C3CCCCC3)O[C@@H]1C[C@H]1[C@@H]3CCC4=CC(=O)C=C[C@]4(C)[C@H]3[C@@H](O)C[C@@]12C [Ciclesonide]	9.7	-3.59	-7.9	-5.49	9.17
CC(=O)OCC(=O)[C@@]12N=C(C)O[C@@H]1C[C@H]1[C@@H]3CCC4=CC(=O)C=C[C@]4(C)[C@H]3[C@@H](O)C[C@@]12C [Deflazacort]	13.1	3.69	-3.59	-1.6	13.9
O=C1CCc2cc(OCCCCc3nnnn3C3CCCCC3)ccc2N1 [Cilostazol]	12.6	2.9	11.7	-4.79	0.57
Nc1cccc2c1C(=O)N(C1CCC(=O)NC1=O)C2=O (stereo not given) [Pomalidomide]	0.1	2.2	0.787	2.64	1.26
O=C1CC2(CCCC2)CC(=O)N1CCCCN1CCN(c2ncccn2)CC1 [Buspirone (hydrochloride)]	24.5	1.48	-8.4	4.59	0.171
CCc1ccc(CCOc2ccc(CC3SC(=O)NC3=O)cc2)nc1 (stereo not given) [Pioglitazone (hydrochloride)]	12.4	-4.66	-15.3	6.03	3.69
COc1cc(NC(C)CCCN)c2ncccc2c1 (stereo not given) [Primaquine (phosphate)]	23.1	-5.2	2.45	-4.94	-0.724
COc1ccc(NC(=O)c2ccc(C(=N)N(C)C)cc2)c(C(=O)Nc2ccc(Cl)cn2)c1 [Betrixaban]	11.6	2.94	2.19	5.98	7.59
CCOc1nc2cccc(C(=O)OCc3oc(=O)oc3C)c2n1Cc1ccc(-c2ccccc2-c2noc(=O)[nH]2)cc1 [Azilsartan Medoxomil]	6.47	-1.67	-8.07	5.02	-2.25
CN(C)[C@@H]1C(O)=C(C(N)=O)C(=O)[C@@]2(O)C(O)=C3C(=O)c4c(O)ccc(Cl)c4[C@@H](O)[C@H]3C[C@@H]12 [Demeclocycline (hydrochloride)]	12.9	-2.29	4.59	7.81	2.94
N=C(N)c1ccc(OCCCCCOc2ccc(C(=N)N)cc2)cc1 [Pentamidine]	17	5.88	-2.12	0.725	5.19
O=C(O[C@@H]1C[C@@H]2C[C@H]3C[C@H](C1)N2CC3=O)c1c[nH]c2ccccc12 [Dolasetron]	10.9	-3.55	2.6	7.35	6.71
C[N+]1(C)[C@@H]2CC[C@H]1C[C@@H](OC(=O)C(O)c1ccccc1)C2 (stereo not given in full) [Methylhomatropine (bromide)]	5.63	0.325	2.46	1.2	-3.01
NC[C@H]1O[C@H](O[C@H]2[C@H](O)[C@@H](O[C@H]3O[C@H](CO)[C@@H](O)[C@H](N)[C@H]3O)[C@H](N)C[C@@H]2N)[C@H](N)C[C@@H]1O [Tobramycin]	25.5	-1.65	-2.18	4.43	-2.09
